Assay outcomes deposited in PubChem by several laboratories.
The list is not random: actives were taken first. Their share in the collection is about 2.3%.
GLD-1 RNA inh = GLD-1/TGE RNA complex disruptors, primary screen, biochemical, fluorescence polarization; Female germline-specific tumor suppressor gld-1 (Caenorhabditis elegans), Q17339; purified GLD-1 + fluorescein TGE RNA; inhibition, % at 5.96 µM; actives 0.44% (n = 320,000);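 active = percent inhibition above a per-plate cutoff, the plate mean of test compounds plus 3 SD, cut at about 30% in these data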;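 also: 0% = DMSO wells with GLD-1 and probe and 100% = wells lacking GLD-1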
Target sequence (Q17339 whole entry, looked up): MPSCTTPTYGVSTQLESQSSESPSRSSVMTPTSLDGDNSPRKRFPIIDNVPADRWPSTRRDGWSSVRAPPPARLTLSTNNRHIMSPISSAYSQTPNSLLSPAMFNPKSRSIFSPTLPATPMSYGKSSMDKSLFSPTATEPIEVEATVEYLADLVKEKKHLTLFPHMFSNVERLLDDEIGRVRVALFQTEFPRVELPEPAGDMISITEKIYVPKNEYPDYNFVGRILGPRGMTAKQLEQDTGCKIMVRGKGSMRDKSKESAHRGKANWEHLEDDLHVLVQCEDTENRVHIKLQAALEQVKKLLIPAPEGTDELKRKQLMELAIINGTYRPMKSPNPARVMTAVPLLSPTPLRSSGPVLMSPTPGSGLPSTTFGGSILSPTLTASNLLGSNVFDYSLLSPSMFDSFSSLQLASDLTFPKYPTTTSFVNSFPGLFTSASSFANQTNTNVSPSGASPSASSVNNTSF
BCLXL inh = inhibitors of human Bcl-xL, primary screen, biochemical, fluorescence polarization, HTS; GST-Bcl-xL / FITC-Bim BH3 peptide fluorescence polarization; inhibition, % at 10.9 µM; actives 0.7% (n = 320,000); AID 2129, 2009;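 active = inhibition above the mean of all tested compounds plus 3 SD, cutoff set per campaign, cut at about 30% in these data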;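 also: 0% = DMSO wells and 100% = unlabeled Bim-BH3 peptide competitor; inhibitors lower millipolarization by displacing the labeled peptide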
Target sequence (Q07817 whole entry, looked up): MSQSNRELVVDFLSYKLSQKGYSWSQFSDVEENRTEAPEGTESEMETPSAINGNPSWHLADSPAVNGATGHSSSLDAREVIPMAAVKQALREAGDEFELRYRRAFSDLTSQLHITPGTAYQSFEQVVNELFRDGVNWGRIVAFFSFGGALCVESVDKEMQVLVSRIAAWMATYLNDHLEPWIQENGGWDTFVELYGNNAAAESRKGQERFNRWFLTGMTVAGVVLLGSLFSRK
Mcl-1 Bim block = inhibitors of Bim peptide binding to Mcl-1, primary screen, biochemical, bead-based flow cytometry, multiplex. Bim peptide-Mcl-1 binding. inhibition, % at 10 µM. actives 0.1% (n = 190,000). Induced myeloid leukemia cell differentiation protein Mcl-1 (Homo sapiens), Q07820; in the data active = inhibition above about 40%;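 also: 0% = no compound tracer wells and 100% = peptide blocker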
Mcl1 Noxa PPI = Mcl-1/Noxa binding inhibitors, primary screen, biochemical, TR-FRET, 1536-well. Induced myeloid leukemia cell differentiation protein Mcl-1 (Homo sapiens), Q07820. TR-FRET Mcl-1/Noxa peptide binding, 2 h. inhibition, % at 21.7 µM. actives 1.5% (n = 220,000). AID 1022, 2008;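 active = compounds that cut the protein-peptide binding signal by more than 50% relative to plate controls in a single-dose test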;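 also: His-tagged Mcl-1 with rhodamine Noxa BH3 peptide and terbium anti-His antibody; 0% = Mcl-1 plus Noxa peptide wells and 100% = peptide-only wells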
Mcl1-Bid inh = Mcl-1/Bid binding inhibitors, primary screen, biochemical, TR-FRET, 1536-well. Induced myeloid leukemia cell differentiation protein Mcl-1 (Homo sapiens), Q07820. TR-FRET Mcl-1/Bid-Dy647 peptide binding. inhibition, % at 21.7 µM. actives 0.97% (n = 220,000);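 active = compounds that cut the binding signal by more than half at the single screening dose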;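 also: His-tagged Mcl-1 with europium anti-His antibody binding Bid BH3 peptide; 0% = Mcl-1 plus peptide wells and 100% = peptide-only wells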
MCL1 BIM primary = inhibitors of MCL1 binding to BIM-BH3, primary screen, biochemical, fluorescence polarization; actives 0.68% (n = 320,000); AID 2057, 2009; GST-MCL1 / FITC-Bim-BH3 fluorescence polarization; Induced myeloid leukemia cell differentiation protein Mcl-1 (Homo sapiens), Q07820; inhibition, % at 10.9 µM;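 active = inhibition above the mean inhibition of all tested compounds plus 3 SD, set per campaign, cut at about 40% in these data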;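 also: 0% = DMSO wells and 100% = unlabeled Bim-BH3 peptide control; higher means more loss of mP so more displacement of Bim peptide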
* = called active by the depositor; · = not tested or not shown.

SMILES | GLD-1 RNA inh | BCLXL inh | Mcl-1 Bim block | Mcl1 Noxa PPI | Mcl1-Bid inh | MCL1 BIM primary
CC(=O)Nc1ccc(S(=O)(=O)Nc2cc(C)cn(Cc3ccccc3)c2=O)cc1 | -1.9 | -1.6 | · | · | · | -8.4
COc1ccc(-c2nnc(Nc3nc4c(OC)cccc4s3)o2)c(OC)c1 | 3.8 | 5.2 | -1.0 | -6.4 | -74.2 | 8.3
CCCCNC(=O)C1CC(c2ccccc2[N+](=O)[O-])=NO1 (stereo not drawn) | -0.1 | -6.5 | 0.0 | -4.4 | 7.5 | -11.1
COc1ccc(C2Nc3ccccc3NC3=C2C(=O)CC(C)(C)C3)cc1 (stereo not drawn) | 7.3 | 5.4 | · | · | · | 4.7
O=S(=O)(c1ccc(Oc2ccc(-c3nnco3)cc2)nc1)N1CCC(Cc2ccccc2)CC1 | 1.1 | -0.4 | -1.0 | -75.4 | 59.2* | -5.1
O=C(NC1CC1)c1cccc2c1C(=O)c1ccc(N3CCC(Cc4ccccc4)CC3)cc1S2(=O)=O | 44.6* | · | · | · | · | ·
COC(=O)C1=C(C)N(Cc2ccccc2)C(=NCC(C)C)N[C@H]1c1ccccc1 | 30.8* | 43.6* | · | · | · | 31.2
CN(C)S(=O)(=O)c1ccc(C(=O)Oc2coc(CSc3ncccn3)cc2=O)cc1 | -5.7 | 0.8 | -1.0 | -8.3 | -27.7 | 5.9
c1coc(C2=Nc3cccc4cccc(c34)N2)c1 | 8.5 | 14.3 | 8.0 | 32.9 | -57.6 | 24.1
COc1cc(OC)cc(N(C(=O)CNC(=O)c2ccco2)C(C(=O)NCC2CCCO2)c2ccccc2)c1 (stereo not drawn) | 11.9 | 11.1 | · | · | · | 8.3
O=c1c2cc(Cl)ccc2nc(-c2ccccc2Cl)n1O | -11.8 | -4.0 | 3.0 | 1.8 | 88.4* | -8.8
O=C(Nc1cccc2ncccc12)c1ccc(OCc2ccccc2)cc1 | 6.0 | 0.1 | 0.0 | -2.9 | -2.7 | 2.5
Cc1cc(C(=O)Nc2cccc(S(=O)(=O)N3CCCCC3)c2)c2ccccc2n1 | -0.7 | 0.8 | 0.0 | 65.4* | -10.3 | 1.4
CC(=O)OCCn1c(C)[n+](CCOC(C)=O)c2cc(Cl)c(Cl)cc21 | 0.8 | -15.7 | -5.0 | 22.4 | 3.4 | -24.7
O=C(Cn1cnc2cc([N+](=O)[O-])ccc2c1=O)Nc1cccc(S(=O)(=O)N2CCOCC2)c1 | 6.8 | -1.2 | -2.0 | 52.8* | -6.0 | 9.2
CCCCn1c(-c2cccc(Br)c2)nc2cc3[nH]c(=O)c(C(C)C)nc3cc21 | 18.8 | 31.1* | · | · | · | 22.7
O=c1[nH]c2cc3c(cc2cc1CN(Cc1cccnc1)Cc1nnnn1Cc1ccco1)OCCO3 | 5.9 | 33.6* | -2.0 | 35.7 | -0.7 | 43.9*
Cc1nnc(NC(=O)c2sc3nc(-c4cccs4)cc(C(F)(F)F)c3c2N)s1 | -37.0 | 21.4 | 2.0 | 97.9* | 44.9 | 7.7
O=C(O)[C@@H](c1ccccc1)N1Cc2ccccc2C1=O | 4.1 | 0.0 | 0.0 | 16.2 | 98.2* | -2.5
COc1ccc(NC(=O)c2cc(C)nc3ccccc23)cc1S(=O)(=O)N1CCOCC1 | 4.1 | · | · | · | · | ·
CCOC(=O)c1ccc(S(=O)(=O)NNc2ccc(C(F)(F)F)cn2)cc1 | 4.5 | · | · | · | · | ·
O=C1CCC/C(=N\NC(=O)COc2ccc(Cl)cc2)C1 | 64.1* | 6.5 | 0.0 | 15.9 | -14.0 | 9.7
COc1ccc(C(=O)Nc2cccc(-c3cc4ccccc4oc3=O)c2)cc1[N+](=O)[O-] | 5.5 | 2.3 | -1.0 | 55.5* | 86.7* | 9.9
CCc1nc2oc3cc(OC)ccc3c(=O)c2c(=O)n1Cc1ccco1 | 0.9 | 17.4 | 1.0 | 28.6 | 8.1 | 20.6
O=C(NCCc1ccccc1)C(=O)NCC1CCCN1S(=O)(=O)c1cccs1 (stereo not drawn) | 1.6 | 7.0 | · | · | · | 3.3
SMILES | GLD-1 RNA inh | BCLXL inh | Mcl-1 Bim block | Mcl1 Noxa PPI | Mcl1-Bid inh | MCL1 BIM primary
O=C(Nc1nc(-c2ccccn2)cs1)c1ccc([N+](=O)[O-])o1 | 5.2 | 28.4 | · | 90.2* | -16.2 | 34.3
CCOC(=O)C1CCN(c2c(NCCCN(CC)Cc3ccccc3)c(=O)c2=O)CC1 | 7.0 | -4.4 | -3.0 | 71.5* | -18.7 | -12.7
O=C(/C=C/c1ccco1)Nc1ccc(N2CCCC2)cc1 | -4.9 | 3.8 | -2.0 | 64.2* | -61.3 | 7.8
CCOc1ccc(S(=O)(=O)N(CC(=O)N/N=C/c2ccc(-c3ccc([N+](=O)[O-])cc3)o2)c2ccccc2)cc1 | -17.6 | -3.8 | 6.0 | 65.1* | 33.0 | 7.6
c1ccc(COc2cncc(-c3cccnc3)c2)cc1 | -0.5 | -4.2 | · | · | · | 2.9
COc1ccc(NC(=O)CN(C)C(=O)/C=C/c2cn(-c3ccccc3)nc2-c2cccs2)cc1 | -2.0 | -5.7 | · | · | · | -27.5
COc1ccc(N2CCN(c3ccc(S(=O)(=O)N(C(C)C)C(C)C)cn3)CC2)cc1 | 2.6 | 3.9 | · | · | · | 3.5
Cc1nn(Cc2nnc(SCC(=O)Nc3ccc(Cl)cc3)n2C)c(C)c1[N+](=O)[O-] | -2.4 | -1.2 | · | 0.2 | -30.1 | -8.7
CCc1ccc(C(CC(=O)c2ccc(Cl)cc2)C(=O)O)cc1 (stereo not drawn) | 2.3 | 7.9 | -2.0 | 6.6 | 95.5* | 7.2
COc1ccc(OC)c(-c2cc(C(=O)N/N=C/c3ccc(F)cc3)c3ccccc3n2)c1 | -1.8 | 8.7 | · | · | · | 4.5
CC(C)CCN1CCN=C1Nc1ccccc1 | 2.1 | -1.6 | · | · | · | -1.6
CC(=O)c1ccc(N2CCN(C(=O)Nc3cccc(F)c3)CC2)cc1 | -4.0 | 1.5 | 1.0 | 14.9 | -41.4 | -0.2
CCCCOc1ccc(C(=O)N/C(=C\c2ccc([N+](=O)[O-])cc2)C(=O)OCc2ccco2)cc1 | 0.6 | -0.1 | 58.0* | 7.0 | -7.5 | -6.2
Cc1nc2ccc(S(=O)(=O)NCC(=O)NCCc3ccc(Cl)cc3)cc2s1 | 5.4 | 4.8 | · | · | · | 5.2
Cc1ccc(S(=O)(=O)CCNC(=O)Cc2ccccc2)cc1 | 5.3 | 5.3 | -2.0 | -2.4 | 95.7* | -0.7
CC(=O)Nc1ccc(C(=O)Nc2nc(-c3ccccn3)cs2)cc1 | -0.1 | -1.0 | -2.0 | 69.7* | -30.2 | 0.7
O=C(Nc1ccc(Oc2ccc3c(c2)C(=O)N(c2ccc(O)cc2)C3=O)cc1)c1cccs1 | -2.2 | 3.0 | -2.0 | -61.9 | 65.8* | -2.4
CC(C)OC(=O)c1cc(=O)[nH]c2ccccc12 | -1.4 | 4.8 | 2.0 | 12.3 | 6.7 | 2.5
O=C(NCCc1ccc2c(c1)OCCO2)c1ccccn1 | 3.4 | -0.7 | · | · | · | -16.2
CCCC(=O)Nc1nnc(-c2cccc(OCC)c2)s1 | 5.3 | -0.7 | -2.0 | 6.3 | 86.0* | 5.1
CC(=O)OCCCNc1cc(Sc2nc3ccccc3s2)c2nonc2c1[N+](=O)[O-] | 0.0 | 15.6 | 4.0 | 63.8* | -66.9 | 14.9
CCC(Oc1ccccc1OC)C(=O)Nc1ccc2c(c1)OCO2 (stereo not drawn) | 6.4 | 0.7 | · | · | · | 2.8
COC(=O)c1cc(OCC(=O)Nc2ccc3c(c2)CCC3)cc(C(=O)OC)c1 | -2.1 | · | · | · | · | ·
